Hit rate of the full screen: of about 50,000 compounds, about 800 (1.6%) showed an effect of 50% or more. What follows is part of a selection rich in strong results, with near analogues and random picks from the rest.
Molecular target: Bcl-2-like protein 10 (Homo sapiens) (UniProt Q9HD36)
Assay: TR3 peptide-Bcl-B binding displacers, biochemical primary FP assay, phenotype converters (AID 1240);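 note: 0% = Bcl-B with tracer peptide and DMSO and 100% = tracer peptide lacking Bcl-B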
Conditions: GST-Bcl-B / FITC-TR3 peptide fluorescence polarization; stronger effect = higher value; compound at 3.75 mg/L

Chain of Bcl-2-like protein 10 (Homo sapiens) (Q9HD36 whole entry, looked up): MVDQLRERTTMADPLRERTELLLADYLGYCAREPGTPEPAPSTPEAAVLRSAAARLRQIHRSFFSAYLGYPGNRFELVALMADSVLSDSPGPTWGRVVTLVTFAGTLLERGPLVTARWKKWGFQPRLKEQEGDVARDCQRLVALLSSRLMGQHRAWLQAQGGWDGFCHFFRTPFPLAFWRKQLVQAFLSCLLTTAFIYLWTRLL

Row | Structure (SMILES) | displacement [%]
1 | COc1ccc(NC(=O)c2ccccc2NC(=O)c2ccc(C)cc2)cc1 | -10.2
2 | CC(=O)NC1=NC(=O)/C(=C\c2ccc(-c3ccc(C(=O)O)cc3)o2)S1 | -27
3 | CCOc1ccccc1C(=O)Nc1ccc(N2CCOCC2)cc1 | 3.2
4 | Cc1cc(NS(=O)(=O)c2ccc(N/C=C/C(=O)c3cccs3)cc2)nc(C)n1 | 2.1
5 | CCOC(=O)C(=C/C=C/c1ccccc1)C(=O)OCC | -2.3
6 | O=C(Nc1cccc(C(F)(F)F)c1)c1nn2c(c1Br)NC(c1cccs1)CC2C(F)(F)F (centres undefined) | 4.5
7 | COC(=O)C1=C(C)N(c2ccccc2)C(=O)/C1=C\c1ccc(C(=O)OC)cc1 | 130
8 | O=C1NN(c2ccccc2)C(=O)/C1=C/c1ccc(-c2ccccc2Cl)o1 | -13.5
9 | Cc1cccc(OCCn2cc(C=C3C(=O)NC(=S)NC3=O)c3ccccc32)c1 | 11.2
10 | C=CCN1C(=O)/C(=C\c2ccc(-c3ccc(C(=O)OCC)cc3)o2)SC1=S | 90.3
11 | C=CCN1C(=O)/C(=C\c2ccc(-c3ccc([N+](=O)[O-])cc3Cl)o2)C(=O)NC1=S | 21
12 | Cc1ccc(Nc2ccc([N+](=O)[O-])ccc2=O)cc1 | 136
13 | Cc1csc(Nc2ccccc2)[n+]1CCO | 4.4
14 | O=c1[nH]c(=O)n(-c2cccc(Br)c2)c(O)c1/C=C1\C=Nc2ccccc21 | 33.4
15 | COc1cc(/C=c2\sc3nc4ccccc4n3c2=O)cc(I)c1OCCOc1cccc(C)c1 | 10.9
16 | CCc1ccc(/C=C2\C(=O)NN(c3ccc(Cl)c(Cl)c3)C2=O)cc1 | 5.7
17 | CC(C)(C)c1cc(/C=N/Nc2nnc3c(n2)[nH]c2ccccc23)cc(C(C)(C)C)c1O | 4.8
18 | CCN1C(=O)/C(=C\c2ccc(OCc3cccc4ccccc34)cc2)SC1=S | 106
19 | Cc1ccc(/C=C/C(=O)Nc2ccc(C)c([N+](=O)[O-])c2)o1 | 62
20 | Cc1ccc(-c2cc3nc4c(c(=O)n3[nH]2)SCC4)cc1 | -4.6

Row | Structure (SMILES) | displacement [%]
21 | O=C(Nc1cccc(-c2nc3ccccc3s2)c1)c1ccc2c(c1)OCCO2 | 5.6
22 | CCOC(=O)C1=NNC2C(=O)N(c3ccc(C)c(C)c3)C(=O)C12 (centres undefined) | 4.5
23 | CC1(C)c2ccccc2N(CCO)C12C=Cc1cc(Br)ccc1O2 (centres undefined) | 7.8
24 | Cc1ccc(-c2noc(COc3ccc4ccccc4c3)n2)cc1 | 11
25 | O=C(/C=C/c1ccccc1)Nc1nnc(-c2ccncc2)s1 | -6
26 | CCOC(=O)C1=C(c2ccccc2)N=c2s/c(=C\c3cccnc3)c(=O)n2C1c1cc(OC)ccc1OC (centres undefined) | -3
27 | O=C(NCCCNC(=O)c1cccc(F)c1)c1cccc(F)c1 | 3.2
28 | Cc1ccc(-c2nc3cc(Cl)ccc3o2)cc1NC(=O)c1ccc2c(c1)OCCO2 | 102
29 | CCc1c(C)nc(N)nc1N1CCCC1 | 13.1
30 | O=S(=O)(NC(=S)c1ccccc1)c1ccc(I)cc1 | 11.9
31 | Cc1ccc(SCCNC(=O)CN(c2ccc(C)cc2)S(C)(=O)=O)cc1 | -13.4
32 | CCOC(=O)c1c(C)oc2cc(Br)c(OCC(=O)OCc3ccccc3)cc12 | 10.8
33 | CC(=O)Nc1ccc(S(=O)(=O)Nc2ccc(C(=O)Nc3nccs3)cc2)cc1 | 7.5
34 | O=C(COc1ccc(I)cc1)N/N=C/c1ccc(-c2ccc([N+](=O)[O-])cc2)o1 | 59
35 | CCCc1[nH]n(-c2nc3ccccc3s2)c(=O)c1C=NCCc1ccccc1 | -1
36 | COc1ccc(/C=C2/SC(=S)NC2=O)cc1OCc1ccc(Cl)cc1 | 4.2
37 | C=CCNC(=O)CN(c1ccc(OC)cc1)S(C)(=O)=O | 1.7
38 | CCNC(=O)/C=C/c1cn(-c2ccccc2)nc1-c1ccccc1 | 9.4
39 | Cc1ccc(S(=O)(=O)/N=C(\c2ccccc2)N(C)C)cc1 | 13.2
40 | C/C(=N\NC(=O)c1cc(C23CC4CC(CC(C4)C2)C3)[nH]n1)c1ccc(N)cc1 | -8.7

Row | Structure (SMILES) | displacement [%]
41 | Cc1cccc(NC(=O)c2c(NC(=O)C(C)(C)C)sc3c2CCC3)c1 | -2.3
42 | N#C/C(=C/c1ccc(C#N)cc1)C(=O)Nc1cccc(Br)c1 | -8.5
43 | COC(=O)COc1ccc2c(=O)c(Oc3ccc(C(C)(C)C)cc3)coc2c1 | 8
44 | CC1=C(C(=O)Nc2ccc(C)cc2)C(c2ccc([N+](=O)[O-])cc2)NC(=O)N1 (centres undefined) | -3.6
45 | Cc1ccc(-c2nc(-c3cc4cc([N+](=O)[O-])cc(Br)c4oc3=O)cs2)c(C)c1 | 95.2
46 | Cn1c(=O)cc2c3c(c(Nc4cccc(Cl)c4)ccc31)C(=O)c1ccccc1-2 | 15.7
47 | CC1=C(C(=O)OC2CCCC2)C(c2ccc(Cl)cc2)NC(=O)N1 (centres undefined) | 7.3
48 | Cc1ccc(N2C(=O)/C(=C/c3ccc(Oc4ccc([N+](=O)[O-])cn4)cc3)C(=O)NC2=S)c(C)c1 | 7.3
49 | Cc1cc(C)cc(N2C(=O)NC(=O)/C(=C\c3ccc(Cl)cc3)C2=O)c1 | 16.4
50 | O=C(Cc1ccc([N+](=O)[O-])cc1)NCc1ccccn1 | 14.1
51 | CC(=O)n1cc(/C=C2\N=C(c3ccc(C(C)(C)C)cc3)OC2=O)c2ccccc21 | 72.1
52 | N#C/C(=C\c1ccc(-c2ccc3c(c2)COC3=O)o1)C(N)=O | -10.4
53 | O=C(Nc1ccc(Nc2ccccc2)cc1)c1ccc(Cl)cc1Cl | -13.5
54 | COc1ccc(N=Cc2c(O)n(-c3cc(OC)ccc3OC)c(=O)[nH]c2=O)cc1 | 103
55 | COc1ccc(/C=C(/C#N)c2nc(-c3ccc(Br)cc3)cs2)cc1OC | 101
56 | CCOC(=O)c1ccc(-c2ccc(/C=C3/SC(=S)N(CC(=O)O)C3=O)o2)cc1 | -83.7
57 | COc1ccc(/C=C2\C=C(c3ccc(Cl)cc3)OC2=O)cc1[N+](=O)[O-] | 36.4
58 | CCc1cc2c(=O)c(-c3nc4ccccc4[nH]3)coc2c(CN2CCOCC2)c1O | 8.5
59 | O=C(Nc1cccc(-c2nc3cc(Cl)ccc3o2)c1)c1ccc(Cl)cc1 | 0.2
